From PubChem BioAssay
Active and inactive are the calls of the source. Unless noted, how the calls were made is not given here.

Tests used:
[1] = A549 cell viability effects, profiling panel, calcein-AM fluorescence, 48 h, basal (AID 1162); conditions: higher = more signal; further: test concentration not given here
[2] = adipocyte viability effects, profiling panel, cell-based, 3T3-L1 adipocytes, calcein-AM fluorescence, 48 h, basal (AID 1163); conditions: 3T3-L1 adipocytes viability, higher = more signal; further: test concentration not given here
[3] = HepG2 cell viability effects, profiling panel, calcein-AM fluorescence, 48 h, basal (AID 1164); conditions: higher = more signal; further: test concentration not given here
[4] = MM1S cell viability effects, profiling panel, calcein-AM fluorescence, 48 h, basal (AID 1165); conditions: higher = more signal;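 further: viability of MM1S multiple myeloma cells under basal unstimulated conditions; test concentration not given here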
[5] = basal RPMI8226 viability, no added stimulus, profiling panel, cell-based, calcein-AM fluorescence, 48 h, PK04 Diversity Set (AID 1166); conditions: RPMI8226 myeloma viability, higher = more signal;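 further: cells grown under basal conditions without added stimulus; test concentration not given here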
[6] = basal HepG2 mitochondrial membrane potential changes, profiling panel, cell-based, JC-1 fluorescence, 24 h, 100 nL compound (AID 1167); conditions: higher = more signal; further: test concentration not given here
[7] = basal 3T3-L1 adipocyte mitochondrial potential changes, profiling panel, cell-based, JC-1 fluorescence, 3T3-L1 adipocytes, 24 h, 100 nL compound (AID 1168); conditions: JC-1 mitochondrial fluorescence, higher = more signal, called active from +8 up or from −8 down; further: test concentration not given here
[8] = basal RPMI8226 mitochondrial membrane potential changes, profiling panel, cell-based, JC-1 fluorescence, 24 h, 100 nL compound (AID 1169); conditions: RPMI8226 myeloma, JC-1 mitochondrial potential fluorescence, higher = more signal; further: test concentration not given here
[9] = basal MM1S mitochondrial membrane potential changes, profiling panel, cell-based, JC-1 fluorescence, 24 h, 100 nL compound (AID 1170); conditions: higher = more signal; further: test concentration not given here
[10] = A549 lung cancer cell viability effects, profiling panel, resazurin fluorescence, 24 h, PK04 Diversity Set (AID 1171); conditions: higher = more signal, called active from +8 up or from −8 down; further: test concentration not given here
[11] = HepG2 liver cancer cell viability effects, profiling panel, resazurin fluorescence, 24 h, PK04 Diversity Set (AID 1172); conditions: higher = more signal; further: test concentration not given here
[12] = basal S. cerevisiae growth modulation, no modifier, primary screen, OD600, strain BY4716, 24 h, basal condition (AID 1173); conditions: OD600, 24 h, higher = more signal, called active from +8 up or from −8 down
[13] = MM1S myeloma cell viability, profiling panel, resazurin fluorescence, basal, 24 h, PK04 Diversity Set (AID 1174); conditions: higher = more signal, called active from +8 up or from −8 down;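 further: MM1S multiple myeloma cell line; test concentration not given here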
[14] = target: Dihydroorotate dehydrogenase (quinone), mitochondrial (Plasmodium falciparum (isolate 3D7)) (UniProt Q08210); assay: PfDHODH enzyme inhibitors, primary screen, biochemical, C-terminal His tag, absorbance 600 nm (AID 1175); conditions: DCIP absorbance 600 nm, higher = more signal, called active from +8 up or from −8 down;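 further: recombinant parasite enzyme with a five histidine tag at its C terminus; test concentration not given here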
Sequence of Dihydroorotate dehydrogenase (quinone), mitochondrial (Plasmodium falciparum (isolate 3D7)) (Q08210 whole entry, looked up): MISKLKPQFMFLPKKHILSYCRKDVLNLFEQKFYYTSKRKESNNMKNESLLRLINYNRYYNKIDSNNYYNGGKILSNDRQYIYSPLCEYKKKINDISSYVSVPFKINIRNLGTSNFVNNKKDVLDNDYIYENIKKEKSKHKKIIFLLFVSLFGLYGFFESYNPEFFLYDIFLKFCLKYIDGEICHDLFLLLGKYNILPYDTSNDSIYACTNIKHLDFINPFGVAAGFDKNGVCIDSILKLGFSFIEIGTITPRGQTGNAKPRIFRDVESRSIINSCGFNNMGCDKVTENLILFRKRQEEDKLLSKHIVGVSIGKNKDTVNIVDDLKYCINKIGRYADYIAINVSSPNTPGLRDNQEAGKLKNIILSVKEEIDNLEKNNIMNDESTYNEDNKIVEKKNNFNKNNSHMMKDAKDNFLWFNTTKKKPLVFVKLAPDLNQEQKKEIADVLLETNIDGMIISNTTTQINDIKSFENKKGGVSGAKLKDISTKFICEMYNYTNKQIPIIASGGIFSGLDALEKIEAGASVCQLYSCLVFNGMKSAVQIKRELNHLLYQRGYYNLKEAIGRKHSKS

[15] = P. aeruginosa biofilm formation inhibitors, primary screen, strain PAO1, LB-PBS medium, absorbance 600 nm (AID 1176); further: test concentration not given here; conditions: P. aeruginosa PAO1 growth/biofilm, A600, 12 h; higher = more signal
[16] = S. cerevisiae RM11-1a growth modifiers, primary screen, strain RM11-1a, OD600, basal, 24 h (AID 1177); conditions: OD600, 24 h, higher = more signal, called active from +8 up or from −8 down;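 further: cultures grown under basal conditions with no added stressor; test concentration not given here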
[17] = E. coli acrAB mutant growth effects, primary screen, E. coli filamentation inducers, strain DRC39, OD650, 24 h (AID 1178); conditions: higher = more signal, called active from +8 up or from −8 down;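 further: growth measured as culture turbidity by optical density at 650 nm; test concentration not given here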
[18] = E. coli acrAB mutant growth effects, primary screen, E. coli filamentation inducers, strain DRC39, OD650, 48 h (AID 1179);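 further: screen aims at cell division blockers that make cells filament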; conditions: E. coli DRC39 delta-acrAB growth, higher = more signal, called active from +8 up or from −8 down
[19] = RPMI8226 myeloma cell viability, profiling panel, resazurin fluorescence, basal, 24 h, PK04 Diversity Set (AID 1180); conditions: higher = more signal;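 further: RPMI8826 multiple myeloma cell line at 5000 cells per well; test concentration not given here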
[20] = target: E3 ubiquitin-protein ligase XIAP (Homo sapiens) (UniProt P98170); assay: XIAP binders, primary screen, biophysical, small-molecule microarray, fluorescence 635 nm (AID 1181); conditions: small-molecule microarray binding, higher = more signal;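 further: score merges 667 nm emission and signal to noise over triplicate slides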
Sequence of E3 ubiquitin-protein ligase XIAP (Homo sapiens) (P98170 whole entry, looked up): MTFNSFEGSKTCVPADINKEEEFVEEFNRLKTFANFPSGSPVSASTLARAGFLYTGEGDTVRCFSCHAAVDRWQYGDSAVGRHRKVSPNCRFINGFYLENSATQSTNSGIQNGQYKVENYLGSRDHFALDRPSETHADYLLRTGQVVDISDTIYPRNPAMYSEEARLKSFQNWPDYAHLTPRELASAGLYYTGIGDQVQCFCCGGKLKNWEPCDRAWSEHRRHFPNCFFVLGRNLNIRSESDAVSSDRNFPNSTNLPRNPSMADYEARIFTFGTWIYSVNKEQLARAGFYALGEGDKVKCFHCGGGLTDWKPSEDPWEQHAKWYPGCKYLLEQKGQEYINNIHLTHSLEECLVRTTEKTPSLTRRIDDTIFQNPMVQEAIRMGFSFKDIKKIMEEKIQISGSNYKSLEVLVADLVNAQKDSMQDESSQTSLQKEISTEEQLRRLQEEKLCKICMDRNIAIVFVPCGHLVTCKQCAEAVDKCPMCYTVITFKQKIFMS

| Compound | z-score [1] | z-score [2] | z-score [3] | z-score [4] | z-score [5] | z-score [6] | z-score [7] | z-score [8] | z-score [9] | z-score [10] | z-score [11] | z-score [12] | z-score [13] | composite z-score [14] | z-score [15] | z-score [16] | z-score [17] | z-score [18] | z-score [19] | composite z-score [20] |
| --- | --- | --- | --- | --- | --- | --- | --- | --- | --- | --- | --- | --- | --- | --- | --- | --- | --- | --- | --- | --- |
| CC(C)CCC[C@@H](C)[C@H]1CC[C@@]2(C)C3=C(CC[C@]12C)[C@@]1(C)CC[C@H](OC(=O)c2ccccc2)C(C)(C)C1CC3 (stereo not given in full) | 0.667 | 0.635 | 0.771 | 0.34 | 0.201 | 1.73 | 1.1 (inactive) | -0.671 | -2.12 | 0.774 (inactive) | 0.533 | 0.436 (inactive) | 0.351 (inactive) | -1.48 (inactive) | 0.968 (inactive) | -1.61 (inactive) | 1.94 (inactive) | 1.57 (inactive) | 0.56 | -0.248 |
| Cc1ccc(S[C@]2(C(=O)NCc3ccccc3)CC(=O)N(Cc3cc(C(F)(F)F)cc(C(F)(F)F)c3)[C@@H]2c2ccc(CO)cc2I)cc1 | 0.666 | 0.336 | -0.165 | -1.87 | -2.22 | 0.994 | -0.00208 (inactive) | -0.133 | -0.713 | 0.772 (inactive) | 1.24 | -3.9 (inactive) | -2.82 (inactive) | -0.459 (inactive) | 0.0214 (inactive) | -0.741 (inactive) | 0.671 (inactive) | 0.602 (inactive) | -1.17 | -0.0622 |
| COCCCNC(=O)[C@@]1(c2ccc([N+](=O)[O-])cc2)CC(=O)N(C(C)C)[C@@H]1c1ccc(CO)cc1 | 1.12 | 1.22 | 0.603 | 0.105 | 0.243 | -0.0251 | -0.612 (inactive) | -0.795 | -1.28 | 0.985 (inactive) | 0.145 | -0.569 (inactive) | 0.879 (inactive) | -0.499 (inactive) | 0.0561 (inactive) | -0.203 (inactive) | 0.0472 (inactive) | -0.0495 (inactive) | 1.24 | 0.0223 |
| C=CCC(OC(C)=O)[C@@H]1[C@@H](N(Cc2cccc3ccccc23)C(=O)c2cccc3ccccc23)c2cc(OCCCO)ccc2N1C(=O)c1ccc2ccccc2c1 (stereo not given in full) | -0.0249 | 0.521 | -0.184 | -0.189 | 0.0694 | 2.48 | -0.419 (inactive) | 0.489 | 0.591 | 0.933 (inactive) | 0.628 | -0.775 (inactive) | 0.62 (inactive) | -0.29 (inactive) | -1.44 (inactive) | -0.646 (inactive) | 0.745 (inactive) | 0.386 (inactive) | -0.0722 | -0.179 |
| O=C1C2C=CC(C(O)c3ccc4c(c3)OCO4)N(Nc3ccccc3)C2C(=O)N1c1ccccc1 (stereo not given) | -0.587 | -0.756 | -0.634 | -0.427 | 0.0871 | -1.47 | -1.19 (inactive) | 0.558 | -0.636 | 0.773 (inactive) | -0.0551 | 0.939 (inactive) | -0.793 (inactive) | 0.0433 (inactive) | 0.338 (inactive) | 0.581 (inactive) | -0.0005 (inactive) | -0.387 (inactive) | -0.827 | -0.0524 |
| COc1cc(CO)cc(I)c1O[C@H]1C=C(C(=O)NCCO)C[C@@H](NCC2CCCCC2)[C@@H]1O | 1.31 | 0.13 | 0.407 | -0.235 | 0.893 | 1.25 | -0.328 (inactive) | -0.561 | -1.5 | 0.258 (inactive) | 0.361 | -0.964 (inactive) | -0.221 (inactive) | -0.257 (inactive) | -0.107 (inactive) | -0.489 (inactive) | 1.45 (inactive) | 0.866 (inactive) | 0.428 | 0.0831 |
| O=C1C2C=CC(C(O)c3ccc(I)cc3)N(Nc3ccccc3)C2C(=O)N1c1ccccc1 (stereo not given) | 0.0685 | -0.748 | 0.1 | 0.196 | -0.311 | -2.3 | -1.3 (inactive) | -0.865 | -0.603 | -0.393 (inactive) | -1.04 | -2.16 (inactive) | -1.38 (inactive) | 0.45 (inactive) | 1.58 (inactive) | -0.208 (inactive) | -1.07 (inactive) | -0.28 (inactive) | -0.312 | 0.162 |
| CC(C)(C)OC(=O)CC[C@]12N=C(c3ccc(OCCCO)cc3)O[C@H]1c1ccccc1N(Cc1ccccc1)C2=O | 0.413 | 0.709 | 0.909 | -2.74 | -4.27 | 0.0521 | 1.16 (inactive) | -1.2 | -0.0831 | 1.66 (inactive) | 0.851 | 0.342 (inactive) | -0.922 (inactive) | -0.316 (inactive) | 0.95 (inactive) | 2.29 (inactive) | 1.1 (inactive) | 0.124 (inactive) | -1.55 | 0.0968 |
